According to PubChem BioAssay (Tox21):
Inconclusive results are not listed. Active and inactive are the calls of the source. Unless noted, calls follow the shape of the dose curve; as a rule, active = well fitted curve in the direction sought with a large enough effect in the repeat runs; inconclusive = weak or mixed curves; inactive = no such curve, though single readings can be large; an effect the other way counts as inactive or inconclusive.

How the values were obtained:
[1] = qHTS assay to identify small molecule agonists of the vitamin D receptor (VDR) signaling pathway - cell viability counter screen (AID 743224); also: nearly all actives have a fitted effect of over 50% in size; also: potency is read from the fitted curve at half-maximal effect
In short: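 VDR-bla cells were preincubated 4 h at 37C/5% CO2, then exposed to compounds for 16 h. After the 2 h room-temperature bla FRET read, CellTiter-Glo was added to the same wells and luminescence read after 30 min.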

[2] = qHTS assay to identify small molecule agonists of the NFkB signaling pathway (AID 1159509; active = well fitted curve in the direction sought with a large enough effect in the signal ratio in the repeat runs, not every such curve was filed as active; the % refers to the signal ratio; also: potency is read from the fitted curve at half-maximal effect)
In short: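 After overnight attachment, reporter cells received test compounds, DMSO or positive controls and were incubated 5 hr at 37 C. FRET substrate was then added for 1.5 hr at room temperature before dual-emission fluorescence reading.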

[3] = qHTS assay to identify small molecule agonists of the endoplasmic reticulum stress response signaling pathway - cell viability counter screen (AID 1159517; calls by dose curve; also: nearly all actives have a fitted effect of over 50% in size; also: potency is read from the fitted curve at half-maximal effect)
In short: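 Luminescence readout: CellTiter-Glo, 30 min RT, same wells as the ESRE-bla reporter read. HeLa ESRE-bla, 1,500 cells/well, o/n 37 C; cpd 5 hr 37 C/5% CO2.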

[4] = qHTS assay to identify small molecule antagonists of the retinoid-related orphan receptor gamma (ROR-gamma) signaling pathway - cell viability counter screen (AID 1159520); also: nearly all actives have a fitted effect of over 50% in size; also: potency is read from the fitted curve at half-maximal effect
In short: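 Tet-on ROR gamma CHO cells (1,000/well) were plated 4 hr, given compounds in DMSO for 2 hr at 37 C, then induced with 1 uM final doxycycline for 16 hr. Viability was read as ATP by CellTiter-Glo luminescence after 30 min.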

[5] = molecular target: Nuclear receptor ROR-gamma (Homo sapiens) (UniProt P51449); assay: qHTS assay to identify small molecule antagonists of the retinoid-related orphan receptor gamma (ROR-gamma) signaling pathway (AID 1159521; also: nearly all actives have a fitted effect of over 50% in size; also: potency is read from the fitted curve at half-maximal effect)
In short: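 CHO cells expressing RORγ under a TET-on promoter, luciferase under RORE control. Dox 1 uM final, 16 h; compounds added 2 h prior. Luminescence decrease measured.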

[6] = qHTS assay to identify small molecule agonists of the AP-1 signaling pathway - cell viability counter screen (AID 1159525; calls by dose curve; also: nearly all actives have a fitted effect of over 55% in size; also: potency is read from the fitted curve at half-maximal effect)
In short: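 ME-180 AP-1-bla, 2500 cells/well, Opti-MEM + 0.5% dialyzed FBS; overnight 37 °C; cpd 15-pt titration, 5 h 37 °C; CellTiter-Glo 30 min RT; luminescence read; normalised to TOAB and DMSO controls.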

[7] = qHTS assay to identify small molecule agonists of the AP-1 signaling pathway (AID 1159526; calls by dose curve)
[8] = qHTS assay to identify small molecule agonists of the RXR signaling pathway - cell viability counter screen (AID 1159529); also: nearly all actives have a fitted effect of over 50% in size; also: potency is read from the fitted curve at half-maximal effect
In short: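 Same-well viability check after the LiveBLAzer FRET read: CellTiter-Glo added, luminescence measured after 30 min at room temperature. Reporter HEK 293T cells had been treated with compounds for 16 hr following a 5 hr preincubation.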

[9] = qHTS assay to identify small molecule antagonists of the retinoid acid receptor (RAR) signaling pathway - cell viability counter screen (AID 1159551); also: nearly all actives have a fitted effect of over 35% in size
In short: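 C3RL4 cells were seeded overnight at 37 C, then treated with compounds plus 1 uM (final) retinol for 6 h at 37 C. Viability was read as ATP by CellTiter-Glo luminescence after 30 min at room temperature.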

[10] = qHTS assay to identify small molecule agonists of the retinoic acid receptor (RAR) signaling pathway (AID 1159553); conditions: C3RL4 RARE luciferase reporter, agonist, 6 h; activation: at 73.3 µM (top of the series); also: potency is read from the fitted curve at half-maximal effect
In short: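 C3RL4 cells carrying a RARE luciferase reporter were plated overnight at 37 C, then exposed to compounds in DMSO for 6 hr at 37 C and 5% CO2. Luminescence was read 30 min after luciferase reagent addition at room temperature.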

[11] = qHTS assay to identify small molecule antagonists of the vitamin D receptor (VDR) signaling pathway - cell viability counter screen (AID 743225); also: nearly all actives have a fitted effect of over 50% in size; also: potency is read from the fitted curve at half-maximal effect
In short: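 Luminescent cell viability (CellTiter-Glo) in VDR-bla HEK 293T cells after 16 h compound exposure at 37C in the presence of 3 nM final 1-alpha,25-dihydroxy vitamin D3.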

[12] = qHTS assay to identify small molecule agonists of the endoplasmic reticulum stress response signaling pathway (AID 1159516; active = well fitted activation curve with a large enough effect in the signal ratio in the repeat runs, not every such curve was filed as active; the % refers to the signal ratio)
In short: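 CellSensor ESRE-bla HeLa cells, carrying a beta-lactamase reporter driven by the ER stress response element, were plated overnight and exposed to compounds for 5 hr at 37 C. Reporter activity was read as FRET substrate fluorescence after 2 hr at room temperature.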

[13] = qHTS assay to identify small molecule antagonists of the retinoic acid receptor (RAR) signaling pathway (AID 1159552; also: nearly all actives have a fitted effect of over 50% in size; also: potency is read from the fitted curve at half-maximal effect)
In short: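 Readout: luciferase luminescence, 30 min post-reagent at RT. Setup: C3RL4 RARE reporter cells, compounds plus retinol 1 uM final, 6 hr incubation at 37 C and 5% CO2.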

[14] = molecular target: Retinoic acid receptor RXR-alpha (Homo sapiens) (UniProt P19793); assay: qHTS assay to identify small molecule agonists of the RXR signaling pathway (AID 1159527; calls by dose curve; also: nearly all actives have a fitted effect of over 35% in size; also: potency is read from the fitted curve at half-maximal effect)
In short: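 Beta-lactamase reporter assay, agonist format. Engineered HEK 293T line, charcoal-stripped FBS at 2%, overnight (16 hr) exposure, fluorescence at 460 and 530 nm after 405 nm excitation.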

[15] = qHTS assay to identify small molecule antagonists of the estrogen related receptor (ERR) signaling pathway - cell viability counter screen (AID 1224818);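 also: viability measured after 17.5 h of compound exposure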
In short: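 ERR reporter cells plated 6 h at 37 C/5% CO2, then compounds in DMSO pin-transferred and incubated 17.5 h at 37 C. Viability read as CellTiter-Fluor fluorescence after 30 min at 37 C.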

[16] = qHTS assay to identify small molecule antagonists of the estrogen related receptor signaling pathway with the pleiotropic PPARgamma coactivator (PGC) cell viability counter screen (AID 1224822)
In short: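 PGC/ERR cells were seeded at 2,000 cells/well, rested 6 h at 37 C/5% CO2, then given compounds in DMSO by pin tool and incubated 17.5 h at 37 C. Viability came from CellTiter-Fluor fluorescence after 30 min.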

Measured: Potency

Sequence of Retinoic acid receptor RXR-alpha (Homo sapiens) (P19793 whole entry, looked up): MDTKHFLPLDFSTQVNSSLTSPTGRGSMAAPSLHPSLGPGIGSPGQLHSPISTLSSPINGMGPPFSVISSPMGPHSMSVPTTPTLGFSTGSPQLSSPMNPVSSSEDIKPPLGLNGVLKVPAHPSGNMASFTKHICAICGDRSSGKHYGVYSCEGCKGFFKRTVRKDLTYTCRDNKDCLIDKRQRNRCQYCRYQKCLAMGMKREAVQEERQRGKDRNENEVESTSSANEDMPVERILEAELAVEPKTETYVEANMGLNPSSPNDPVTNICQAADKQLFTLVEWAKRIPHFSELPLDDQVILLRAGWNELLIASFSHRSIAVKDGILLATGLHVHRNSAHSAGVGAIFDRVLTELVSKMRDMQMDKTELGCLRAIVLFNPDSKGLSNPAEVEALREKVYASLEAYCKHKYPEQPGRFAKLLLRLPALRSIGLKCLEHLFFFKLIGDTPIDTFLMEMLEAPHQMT

CC(C)=CCC/C(C)=C/CC/C(C)=C/C(=O)OCC(=O)[C@@]1(O)CC[C@H]2[C@@H]3CCC4=CC(=O)C=C[C@]4(C)[C@H]3[C@@H](O)C[C@@]21C
active: [1] 26.6 µM | [5] 6.68 µM
inactive: [2] | [3] | [4] | [6] | [7] | [8] | [9] | [10]

O=C1c2ccccc2C(=O)C1c1ccc(Br)cc1
not listed: [3] | [6] | [10] | [14] | [15] | [16]
inactive: all other assays above

O=C(/C=C/c1ccccc1)OCCc1ccccc1
active: [10] 2.73 µM
not listed: [3] | [6] | [14] | [15] | [16]
inactive: all other assays above

CC[N+](CC)(CCNC(=O)C(=O)NCC[N+](CC)(CC)Cc1ccccc1Cl)Cc1ccccc1Cl
not listed: [12] | [15] | [16]
inactive: all other assays above

C=CCc1ccccc1OCC(O)CNC(C)C (centres undefined)
not listed: [3] | [10] | [13]
inactive: all other assays above

CC(O)c1ccccc1 (centres undefined)
not listed: [3] | [10] | [15] | [16]
inactive: all other assays above

CC1(CN2CCC(n3c(=O)[nH]c4ccccc43)CC2)OCc2ccccc2-n2cccc21 (centres undefined)
inactive: [11] | [2] | [12] | [6] | [9] | [10]
active: [13] 29.8 µM

COC(=O)c1nc(Cl)c(Cl)nc1N
inactive: [6]
active: [1] 11.9 µM | [11] 23.9 µM | [2] 15.1 µM | [3] 21.3 µM | [4] 13.3 µM | [5] 3.76 µM | [8] 13.4 µM | [13] 11.9 µM

CO/N=C(/C(=O)N[C@@H]1C(=O)N2C(C(=O)O)=C(COC(N)=O)CS[C@H]12)c1ccco1
not listed: [3] | [5] | [7] | [15] | [16]
inactive: all other assays above

C=CC(C)(CCC=C(C)C)OC(=O)CC(C)C (centres undefined)
not listed: [12] | [15] | [16]
inactive: all other assays above

CC(C)C[C@H](NC(=O)[C@H](CCc1ccccc1)NC(=O)CN1CCOCC1)C(=O)N[C@@H](Cc1ccccc1)C(=O)N[C@@H](CC(C)C)C(=O)[C@@]1(C)CO1
active: [4] 0.75 µM | [5] 1.19 µM | [10] 0.0473 µM
inactive: [2] | [12] | [6] | [7] | [8] | [9] | [13]

Cc1ccc(C(C)(C)O)cc1
not listed: [3] | [10] | [13] | [15] | [16]
inactive: all other assays above

CCCCCCCC/C=C\CCCCCCCCCCCC(=O)O
not listed: [3] | [5] | [15] | [16]
inactive: all other assays above

CC(C)c1nc(CN(C)C(=O)N[C@H](C(=O)N[C@@H](Cc2ccccc2)C[C@H](O)[C@H](Cc2ccccc2)NC(=O)OCc2cncs2)C(C)C)cs1
inactive: [1] | [2] | [4] | [5] | [7] | [9] | [13]
active: [3] 15.1 µM | [6] 19 µM | [8] 9.52 µM

NCCNCCO
not listed: [3] | [10] | [11] | [15] | [16]
inactive: all other assays above

Cc1ccco1
not listed: [3] | [10] | [13] | [14] | [15] | [16]
inactive: all other assays above

C=C(C)C(=O)OCCCCCCCCCCCCC
not listed: [3] | [15] | [16]
inactive: all other assays above

O=C(O)c1cccc(-c2noc(-c3ccccc3F)n2)c1
active: [13] 0.422 µM
inactive: [1] | [2] | [12] | [4] | [7] | [8] | [9]

c1csc(SSc2cccs2)c1
inactive: [1] | [11] | [2] | [3] | [6]
active: [8] 38.9 µM | [13] 9.69 µM

O=C(Nc1cccc2c(=O)cc(-c3nn[nH]n3)oc12)c1ccc(OCCCCc2ccccc2)cc1
inactive: [2] | [3] | [4] | [14] | [8] | [9] | [13] | [10]

CCCCCCCCOc1ccc(C(=O)O)cc1
active: [14] 19.3 µM
not listed: [3] | [10] | [12] | [13] | [15] | [16]
inactive: all other assays above
